Bioassay records (PubChem)
14-3-3g Raf = modulators of 14-3-3 gamma protein binding, primary screen, biochemical, fluorescence polarization | inhibition, % at 40 µM | 160,000 compounds, 0.19% hits | AID 422, 2006 | FP, 14-3-3gamma / TMR-pS259-Raf peptide binding | 14-3-3 protein gamma (Homo sapiens), P61981; in the data active = inhibition above about 30%
Target sequence (P61981 whole entry, looked up): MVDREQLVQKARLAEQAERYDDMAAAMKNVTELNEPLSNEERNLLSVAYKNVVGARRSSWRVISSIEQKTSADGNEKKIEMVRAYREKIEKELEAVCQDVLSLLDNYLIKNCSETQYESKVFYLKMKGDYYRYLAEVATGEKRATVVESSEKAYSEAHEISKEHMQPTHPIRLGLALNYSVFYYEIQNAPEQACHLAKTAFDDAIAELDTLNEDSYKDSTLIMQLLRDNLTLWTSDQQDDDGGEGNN
Hits are given with their value; n = inactive; ! = a repeat was not active. The entries come from a sample that favours hits as a whole.

SMILES	14-3-3g Raf
COc1ccc(/C(O)=C2/C(=O)C(=O)N(CCCN(C)C)C2c2ccc(Cl)cc2)cc1OC (stereo not given)	n
Nc1cc(-c2ccco2)no1	n
CCNc1cccc2c1C(=O)N(C)C2=O	n
O=C(O)C1Sc2[nH]c(=O)sc2C2c3ccccc3OC(=O)C12 (stereo not given)	n
COc1ccc(C2=NN(c3ccccc3)C(c3ccc(OC)cc3)C2)cc1 (stereo not given)	n
CCCCCOC(=O)C1=C(C)NC2=C(C(=O)CC(C)(C)C2)C1c1ccc([N+](=O)[O-])cc1 (stereo not given)	n
Cc1ccc(CSCc2ccc(C(=O)NCc3cccnc3)o2)cc1	n
O=C1Nc2cc(C(=O)N3CCOCC3)ccc2SC1N1CCCC1 (stereo not given)	n
OCCN1CCOCCN(CCO)CCN(CCO)CC1	147!
COC(=O)C1=C(C)N(C)C(C)=C(C(=O)OC)C1c1ccc(C(F)(F)F)cc1	n
COC(=O)C1=C(C)N(C)C(C)=C(C(=O)OC)C1c1ccsc1	n
c1ccc(SCCN2CCOCC2)cc1	n
CN(CCC#N)S(=O)(=O)c1ccc2nc(-c3ccccc3)[nH]c2c1	n
Fc1ccccc1C1C=C(c2cccs2)Nc2nnnn21 (stereo not given)	n
COc1ccccc1NC(=O)c1c(-c2ccccc2)noc1C	n
COc1ccc(OC)c(NC(=O)CCS(=O)(=O)c2ccc(Cl)cc2)c1	n
CCC1CCc2c(sc(NC(=O)c3cc4ccccc4c(=O)o3)c2C(N)=O)C1 (stereo not given)	n
COC(=O)c1ccc2c(c1)SC1=C(CCCC1=O)N2	33
Cc1ccc(-c2cc(C(F)F)nc(N3CCc4ccccc4C3)n2)cc1	n
COc1ccc(OC)c(NC(=O)c2c(C)c(-c3ccccc3)nc3ccccc23)c1	53.3
Cc1ccc(C)c(Nc2ccc([N+](=O)[O-])c3nonc23)c1	34.3
O=C(NCc1ccccc1Cl)c1cccc(N2CCCC2=O)c1	n
Cc1ccccc1Cn1c(CCNC(=O)c2ccc(F)cc2)nc2ccccc21	32
O=[N+]([O-])c1nn(-c2ccc3c(c2)OCCO3)n(O)c1=NCCc1ccccc1	n
COC(=O)c1sc(NC(=O)C(F)(F)F)c(C(=O)OC)c1C	n
SMILES	14-3-3g Raf
COc1ccc2nc(C)cc(Nc3ccc(F)cc3)c2c1	n
O=C(O)c1cc(N2C(=O)c3ccc([N+](=O)[O-])c4c([N+](=O)[O-])ccc(c34)C2=O)ccc1O	n
CCSc1nnc2c(n1)OC(c1ccccc1Cl)Nc1ccccc1-2 (stereo not given)	98
Cc1ccccc1-n1c(SCc2ccccc2)nnc1-c1cccnc1	n
CCOC(=O)c1ccc(NC(=O)c2oc(=O)c3ccccc3c2-c2ccc(C)cc2)cc1	n
CCOC(=O)c1ccc(NC2=CC(=NS(=O)(=O)c3ccc(OC)cc3)c3ccccc3C2=O)cc1	81.7
O=C(Nc1nncs1)c1cccc(F)c1	n
COc1ccc(Nc2ccc(N3C(=O)C4CC=CCC4C3=O)cc2[N+](=O)[O-])cc1OC (stereo not given)	n
Cc1ccc(-c2noc(CCC(=O)N3CCCC(C)C3)n2)cc1 (stereo not given)	n
Cc1ccc(Cl)cc1N1CCN(C(=O)c2ccc3c(c2)NC(=O)C(CSCc2ccccc2Cl)N3)CC1 (stereo not given)	n
Oc1ccc2ccccc2c1/C=N/n1cnnc1	n
O=C(Oc1ccc(Cl)cc1)c1cccc(N2C(=O)C3CCCCC3C2=O)c1 (stereo not given)	n
O=C(NCc1cccnc1)c1cc(S(=O)(=O)N2CCOCC2)ccc1F	n
COC(=O)C1=C(C)NC(C)=C(C(=O)OC)C1c1ccc(-c2ccc(Cl)cc2)o1	n
CN(Cc1ccccc1)C(=O)CN(c1cc(C(F)(F)F)ccc1Cl)S(=O)(=O)c1ccccc1	n
CCOC(=O)c1cnc2c(C(F)(F)F)cccc2c1NCc1ccco1	n
CCc1ccccc1N(CC)C(=O)c1cc2cc3ccc(OC)cc3nc2o1	176.8
C=CCn1c(SCC(=O)Nc2ccc3c(c2)OCO3)nc2sc(C)c(C)c2c1=O	n
CCCCOc1ccc(NC2=C(N3CCOCC3)C(=O)c3ccccc3C2=O)cc1	n
CCOC(=O)C1=C(N)Oc2cc(O)ccc2C1c1cccnc1 (stereo not given)	n
COc1ccc(C2CC(=O)Nc3cc(OC)c(OC)cc32)c(OC)c1 (stereo not given)	n
COC(=O)CNC(=O)C1CCC(Cn2c(=O)[nH]c3ccsc3c2=O)CC1 (stereo not given)	n
CC12CC(NC(=O)N1c1ccccc1)c1cc([N+](=O)[O-])ccc1O2 (stereo not given)	n
O=C1c2ccccc2C(=O)N1c1ccc(Cl)cc1	n
O=C1Nc2cc(C(=O)N3CCOCC3)ccc2SC1N1CCOCC1 (stereo not given)	38.3!
SMILES	14-3-3g Raf
CCn1cc(C(=O)NC2CCCCC2)c(=O)c2cc(S(=O)(=O)N3CCCCCC3)ccc21	n
Cc1ccc(Cn2c(=O)n(C3CCCC3)c(=O)c3ccccc32)c(C)c1	n
CC1=CC(C#N)(C#N)C(C#N)(C#N)C(c2ccccc2)N1 (stereo not given)	73
CC(C)c1ccc(OCC(=O)Nc2nc3ccccc3s2)cc1	n
CCN(CC)c1ccc2cc(C(=O)Nc3ccc(C)cc3)c(=O)oc2c1	n
O=C1c2ccc([N+](=O)[O-])c3c([N+](=O)[O-])ccc(c23)C(=O)N1c1ccc(O)cc1	43.5
O=C(CCCCCn1c(=S)[nH]c2ccc(Br)cc2c1=O)NC1CCCCCC1	n
Cc1cccc(-n2ccnc2SCC(=O)Nc2ccc(OC(F)(F)F)cc2)c1	n
c1coc(-c2cc(C3CCNCC3)[nH]n2)c1	42.2
C=CCn1c(SCCc2ccccc2)nc2c1c(=O)[nH]c(=O)n2C	n
O=C(Nc1ccc2c(c1)OCO2)c1cnn2c1NC(c1ccc(F)cc1)CC2C(F)(F)F (stereo not given)	n
COc1ccc2cc3cc(C(=O)NC(C)CCc4ccccc4)oc3nc2c1 (stereo not given)	144.7
CSc1nnc2c(n1)OC(C1CC=C(C)CC1)Nc1ccccc1-2 (stereo not given)	37!
CC(C)(C)c1ccc(C(=O)Nc2ccc(-c3nc4ncccc4o3)cc2)cc1	n
CN(C(=O)c1ccc2c(c1)C(=O)c1ccccc1-2)c1ccc([N+](=O)[O-])cc1	n
CSc1ccc(C2C3=C(CC(C)(C)CC3=O)Nc3nc(SC)nn32)cc1 (stereo not given)	n
CSc1nnc2c(n1)OC(c1ccccc1C)Nc1ccc(Br)cc1-2 (stereo not given)	49
COc1ccc(S(=O)(=O)CCC(=O)N2c3ccc(F)cc3CCC2C)cc1 (stereo not given)	n
COc1ccc(N=Cc2cc([N+](=O)[O-])cc(Br)c2O)cc1OC	n
CCN(CC)c1cc(C)c2cc(NC(=O)C3CCCCC3)ccc2n1	n
COCCN1C(=O)c2ccccc2C(C(=O)NC2CC2)C1c1c[nH]c2ccccc12 (stereo not given)	n
Cc1ccc(S(=O)(=O)Nc2ccccc2C(=O)Nc2nc3ccc(C)cc3s2)cc1	n
CCOC(=O)CSc1nnc(CNC(=O)c2cccc(F)c2)n1C	n
